Laboratory results published in PubChem BioAssay (NCI).
About 83,000 compounds went through this panel and 20% of them were active in at least one assay; those are over-represented in the sample as a whole.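 Results are percent growth after 48 hours of single-concentration exposure. 100 means growth as in untreated cells, lower positive values show inhibition; negative values down to -100 show cell death.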 Active and inactive are the calls of the source. The calls were made as follows: active = growth percent below 10; inactive = the rest. Where a SMILES comes first, the peptide text is derived from it. Bridges are numbered along the chain shown (N, C = ends). [ ]: non-standard residue; d: D form. The star is where a group is joined. ξ: configuration not given here. ξNMePhe(4-NMe2) = CNC(Cc1ccc(N(C)C)cc1)C(=O)O; Picolinoyl(3-OH) = O=C(c1ncccc1O)*; ξPip(4-oxo) = O=C1CCNC(C(=O)O)C1; Phg = N[CH](C(=O)O)c1ccccc1; Abu = CC[CH](N)C(=O)O

Assays:
Assay in all cases: NCI-60 one-dose screen, 48 h (100 = growth as untreated, 0 = no growth, -100 = all killed)
Conditions in all cases: 10 µM
[1] = tested on: NCI-H23 lung
[2] = tested on: NCI-H226 lung
[3] = tested on: NCI-H322M lung
[4] = tested on: HOP-62 NSCLC
[5] = tested on: NCI-H460 lung
[6] = tested on: HOP-92 NSCLC
[7] = tested on: NCI-H522 lung
[8] = tested on: A549/ATCC NSCLC
[9] = tested on: 786-0 renal
[10] = tested on: COLO 205 colon
[11] = tested on: DU-145 prostate
[12] = tested on: K-562 leukemia
[13] = tested on: MALME-3M melanoma
[14] = tested on: MDA-MB-231 breast
[15] = tested on: RXF 393 renal
[16] = tested on: SF-268 CNS
[17] = tested on: SF-295 CNS
[18] = tested on: SF-539 CNS
[19] = tested on: UACC-257 melanoma
[20] = tested on: M14 melanoma

Measured: growth

O=c1c2ccccc2c(Br)c(Br)c2ccccc12
inactive: [1] 78.1% | [2] 74.2% | [3] 119% | [4] 112% | [5] 116% | [6] 83.7% | [8] 95.1% | [9] 84.3% | [10] 55% | [11] 114% | [12] 52.6% | [13] 94.7% | [14] 115% | [15] 48% | [16] 110% | [17] 99.4% | [18] 98.6% | [19] 66.2%
active: [7] -33.9% | [20] 5.89%

CCOC(=O)C1=C(C)NC(=O)NC1c1cccs1 (stereo not given)
inactive: [1] 98.4% | [2] 110% | [3] 111% | [4] 109% | [5] 118% | [6] 107% | [7] 101% | [8] 94.8% | [9] 106% | [10] 107% | [11] 122% | [12] 103% | [13] 110% | [14] 110% | [15] 99.7% | [16] 108% | [17] 112% | [18] 103% | [19] 102% | [20] 111%

O=c1cc(-c2ccccc2)[nH]c2c1CCCC2
inactive: [1] 32.1% | [2] 54.3% | [3] 50.8% | [4] 28.8% | [6] 46.7% | [7] 13.6% | [8] 36.6% | [9] 36.4% | [11] 21.2% | [12] 23.2% | [13] 31.6% | [14] 33.8% | [16] 57.3% | [17] 18.1% | [19] 46.9%
active: [5] 7.59% | [10] -10.1% | [15] -21.7% | [18] 3.77% | [20] 8.23%

NC(=O)N/N=C\c1ccco1
inactive: [1] 108% | [2] 102% | [3] 94.1% | [4] 112% | [5] 117% | [6] 102% | [7] 92.1% | [8] 110% | [9] 104% | [10] 119% | [11] 131% | [12] 100% | [13] 114% | [14] 110% | [15] 109% | [16] 112% | [17] 132% | [18] 109% | [19] 85.1% | [20] 104%

O=C(c1ccccc1)C1CCC1
inactive: [1] 102% | [2] 102% | [3] 101% | [4] 94.5% | [5] 107% | [6] 86.6% | [7] 85.9% | [8] 71.6% | [9] 107% | [10] 112% | [11] 117% | [12] 99.3% | [13] 117% | [14] 98.3% | [15] 109% | [16] 100% | [17] 104% | [18] 103% | [19] 102% | [20] 108%

CCOC(=O)c1[nH]c(C)c(C(=O)O)c1C
inactive: [1] 109% | [2] 101% | [3] 91.8% | [4] 111% | [5] 110% | [6] 104% | [7] 90.4% | [8] 76.2% | [9] 110% | [10] 112% | [11] 114% | [12] 102% | [13] 122% | [14] 107% | [15] 115% | [16] 105% | [17] 122% | [18] 105% | [19] 111% | [20] 124%

CC(C)OC(=O)c1cc(NC(=S)OC(C)C)ccc1Cl
inactive: [1] 79.7% | [2] 86.6% | [3] 85.8% | [4] 91.5% | [5] 108% | [6] 73.8% | [7] 77.4% | [8] 70.6% | [9] 82.2% | [10] 102% | [11] 83.8% | [12] 73.7% | [13] 67.6% | [14] 72.7% | [15] 35.8% | [16] 92% | [17] 83.5% | [18] 89.6% | [19] 78.9%

N#Cc1c(N)sc(=S)c2c1CCCC2
inactive: [1] 101% | [2] 104% | [3] 123% | [4] 104% | [5] 115% | [6] 103% | [7] 102% | [8] 105% | [9] 104% | [10] 111% | [11] 113% | [12] 113% | [13] 119% | [14] 111% | [15] 118% | [16] 104% | [17] 110% | [18] 110% | [19] 110% | [20] 116%

COc1cc2c(cc1O)CC[C@@H]1C2CC[C@@]2(C)C1CC[C@@H]2O (stereo not given in full)
inactive: [1] 406% | [2] 57.7% | [3] 53.5% | [4] 33.3% | [6] 79.8% | [8] 13.9% | [9] 36% | [10] 82.5% | [11] 11% | [13] 48.1% | [14] 26.7% | [16] 50.6% | [17] 25.2% | [19] 23.3%
active: [5] 8.58% | [7] 1.84% | [12] 2.79% | [15] -4.44% | [18] -4.91%

CC(=O)OCCC(C)CCC=C(C)C (stereo not given)
inactive: [1] 105% | [2] 105% | [3] 114% | [4] 108% | [5] 104% | [6] 98.8% | [7] 92.7% | [8] 101% | [9] 108% | [10] 114% | [11] 107% | [12] 98.5% | [13] 114% | [14] 98.1% | [15] 116% | [16] 97.2% | [17] 106% | [18] 99.1% | [19] 106%

COc1cc(C(=O)N/N=C/c2cccc([N+](=O)[O-])c2)cc(OC)c1OC
inactive: [1] 61.7% | [2] 77.8% | [3] 87.2% | [4] 77.1% | [5] 18.5% | [6] 70.7% | [7] 19.6% | [8] 65.7% | [9] 78.2% | [10] 30.2% | [11] 87.4% | [12] 35.8% | [13] 40.1% | [14] 65.1% | [15] 60% | [16] 73.6% | [17] 48.2% | [18] 66.2% | [19] 76.3% | [20] 29.9%

Cc1cc(=O)cc(C)n1-c1ccccc1
inactive: [1] 96.5% | [2] 96.3% | [3] 106% | [4] 99.6% | [5] 107% | [6] 90.6% | [7] 102% | [8] 99.1% | [9] 90% | [10] 106% | [11] 121% | [12] 105% | [13] 99.3% | [14] 106% | [15] 104% | [16] 109% | [17] 96.3% | [18] 102% | [19] 106% | [20] 101%

CCOC(=O)/C(=C/c1ccc(OC)cc1)N(CC)CC
inactive: [1] 96.3% | [2] 97% | [3] 105% | [4] 103% | [5] 103% | [6] 81.4% | [7] 94.1% | [8] 101% | [9] 103% | [10] 115% | [11] 102% | [12] 102% | [13] 108% | [14] 107% | [15] 107% | [16] 100% | [17] 101% | [18] 108% | [19] 103% | [20] 107%

CC(=O)OCC1=CC2OC(=O)C3=COC(OC4OC(CO)C(O)C(O)C4O)C1C32 (stereo not given)
inactive: [1] 72.4% | [2] 105% | [3] 104% | [4] 108% | [5] 120% | [6] 89.3% | [7] 93.5% | [8] 138% | [9] 98.9% | [10] 114% | [11] 114% | [12] 121% | [13] 96.5% | [14] 113% | [15] 36.8% | [16] 120% | [17] 112% | [18] 109% | [19] 102%

COc1cc2cc(OC(C)=O)c3cc4c(cc3c2c(OC)c1OC)OCO4
inactive: [1] 91.9% | [2] 94.7% | [3] 95.4% | [4] 91.5% | [5] 103% | [6] 96.3% | [7] 97.6% | [8] 106% | [9] 106% | [10] 106% | [11] 98.8% | [12] 107% | [13] 98.4% | [14] 108% | [15] 94.6% | [16] 97.9% | [17] 93% | [18] 103% | [19] 105% | [20] 96.5%

CC1Cc2ccccc2O1 (stereo not given)
inactive: [1] 98.6% | [2] 107% | [3] 131% | [4] 108% | [5] 109% | [6] 109% | [7] 114% | [8] 103% | [9] 109% | [10] 110% | [11] 124% | [12] 117% | [13] 126% | [14] 115% | [15] 118% | [16] 113% | [17] 104% | [18] 100% | [19] 112% | [20] 107%

CCC1NC(=O)C(NC(=O)c2ncccc2O)C(C)OC(=O)C(c2ccccc2)NC(=O)C2CC(=O)CCN2C(=O)C(Cc2ccc(N(C)C)cc2)N(C)C(=O)C2CCCN2C1=O (stereo not given) (tested in a mixture with another compound) ({Picolinoyl(3-OH)}-T[Abu]P[ξNMePhe(4-NMe2)][ξPip(4-oxo)][Phg]; ester 1-C; configuration not given here)
inactive: [1] 19.7% | [2] 56.7% | [3] 87.2% | [4] 87.7% | [5] 26.2% | [6] 53.8% | [7] 66% | [8] 28.1% | [9] 67.4% | [10] 27% | [11] 46.9% | [12] 38.3% | [13] 55.4% | [14] 58.6% | [15] 27.6% | [16] 79.8% | [17] 20.7% | [18] 64.2% | [19] 70.6%
